Screening results deposited in PubChem BioAssay by Broad Institute.
The entries come from a sample that favours hits as a whole.
Tg IFNy HTS: blocks Toxoplasma gondii growth in the presence of IFN-gamma | Toxoplasma gondii growth in IFN-gamma-treated host cells; stronger effect = lower value | activity change, negative = inhibition, % (concentration not given with the values) | 69,000 compounds, 3.8% hits | AID 1259416; in the data active = activity change below about -70%, passing the limit was not always enough;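 note: host cells are HeLa cells infected with Toxoplasma gondii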
Hits are given with their value; ! = not active in a repeat.

Screening CC1(C)C(=O)NC2=C1C(=O)C(=O)c1ccccc12 returned Tg IFNy HTS -82.
Screening Cc1nnnn1-c1cccc(NC(=O)Cc2cc(Cl)c3c(c2)OCCCO3)c1 returned Tg IFNy HTS inactive.
Screening Cc1nc2c(Cl)cc(Cl)cc2c2nc(N)nn12 returned Tg IFNy HTS -92.3.
`O=C(CCn1nnc2ccccc21)Nc1nnc(-c2ccc3c(c2)OCO3)s1` gave Tg IFNy HTS -103.0.
`CCOC(=O)c1c(NC(=O)c2ccc(OC)c(OC)c2)sc2c1CC(C)(C)OC2` gave Tg IFNy HTS inactive.
Screening C[C@@H]1CN([C@@H](C)CO)C(=O)CCCn2nncc2CO[C@H]1CN(C)C(=O)Nc1ccccc1C(F)(F)F returned Tg IFNy HTS inactive.
`C=CCOCc1ncn2c1CN(Cc1nccs1)CCC2` gave Tg IFNy HTS inactive.
`CC(C)(C)C(=O)NCCc1csc(-c2cccc(F)c2)n1` gave Tg IFNy HTS inactive.
Screening CC(C)C(NC(=O)C12CC3CC(C1)CC(n1ncnn1)(C3)C2)c1ccc(F)cc1 (centres undefined) returned Tg IFNy HTS inactive.
`CCOC(=O)c1cnc2ccccc2c1NCCO` gave Tg IFNy HTS inactive.
`COc1ccc(-c2nc(Cc3noc(-c4ccccc4F)n3)c(C)o2)cc1` gave Tg IFNy HTS -113.2.
For O=C(COc1cccc(-n2cnnc2)c1)N1CCOCC1 the results were Tg IFNy HTS -85.
Cc1ccc(S(=O)(=O)Nc2ccc3c(c2)C(=O)N([C@@H](C)CO)C[C@H](C)[C@H](CN(C)Cc2ccc(C(F)(F)F)cc2)O3)cc1 was read as Tg IFNy HTS inactive.
COc1cc2nc(-c3ccccc3)nc(N3CCCC3)c2cc1OC was read as Tg IFNy HTS inactive.
CN(Cc1nc2ccccc2s1)C(=O)c1cc(CN2CCOCC2)on1 was read as Tg IFNy HTS inactive.
`COc1ccc(CNc2ccc(Br)cc2)c(OC)c1OC` gave Tg IFNy HTS inactive.
`Cc1ccc(C2(CC(=O)N3CCC(O)(Cn4ccnc4C)CC3)CCOC(C)(C)C2)cc1` (centres undefined) gave Tg IFNy HTS inactive.
COCC#Cc1ccc2c(c1)O[C@H](CN(C)C(=O)C1CCOCC1)[C@H](C)CN([C@H](C)CO)S2(=O)=O was read as Tg IFNy HTS inactive.
Screening CCN1c2cc(C)ccc2-n2cccc2C12CCN(C(=O)Nc1cc(F)ccc1F)CC2 returned Tg IFNy HTS inactive.
For Cc1nc(CN2CCC3(CC2)C(c2cnn(C)c2)CC(=O)N3C)cs1 (centres undefined) the results were Tg IFNy HTS inactive.
Screening CCCSCCCNc1nc(-c2nnc(-c3cccc(C)c3)o2)nc2ccccc12 returned Tg IFNy HTS -107.
CSc1cccc(NC(=O)CN2C(=O)CCc3cc(S(=O)(=O)N4CCCCC4C)ccc32)c1 (centres undefined) was read as Tg IFNy HTS -86.
CCOc1ccc(NC(=O)C2=C(C)C(=O)OC23CCN(Cc2ccccc2)CC3)cc1 was read as Tg IFNy HTS inactive.
COc1ccc(CC(=O)Nc2ccc(-c3nc(-c4cc(C)ccc4C)co3)cc2)cc1 was read as Tg IFNy HTS inactive.
`O/N=C/c1ccc(-c2ccc(O)c(F)c2)c(Cl)c1O` gave Tg IFNy HTS -87.
COc1ccc(CNC2=NCCNC23CCN(S(=O)(=O)c2cc(C)c(C)cc2C)CC3)cc1 was read as Tg IFNy HTS inactive.
`CN(C)c1ncnc2c1CCN(S(=O)(=O)c1cccs1)CC2` gave Tg IFNy HTS inactive.
CNC(=S)N1N=C(c2c(-c3ccccc3)c3cc(Cl)ccc3[nH]c2=O)CC1c1ccccc1OC (centres undefined) was read as Tg IFNy HTS inactive.
For O=C(Cc1cccc(F)c1)N1CCn2c(Cn3cccn3)cnc2C1 the results were Tg IFNy HTS inactive.
For COC(=O)c1c(NCCN2CCCc3ccccc32)c2cc(F)ccc2[nH]c1=O the results were Tg IFNy HTS inactive.
COc1ccc(-c2nc(NCCN3CCN(C)CC3)c3ccccc3n2)cc1 was read as Tg IFNy HTS inactive.
Screening Cc1nc(-c2cc(C(=O)NCCN(C)C)c3ccccn23)cn1-c1nccs1 returned Tg IFNy HTS inactive.
Screening c1ccc(C2CN(c3ncnc4c3CCNC4)CCO2)cc1 (centres undefined) returned Tg IFNy HTS inactive.
`Cc1ccc2[nH]c(=O)c(-c3nc(-c4ccc(Cl)cc4)no3)c(O)c2c1` gave Tg IFNy HTS inactive.
`Cc1ccc(NC(=O)OC(C)CNS(=O)(=O)c2ccc(C)cc2)cc1` (centres undefined) gave Tg IFNy HTS inactive.
CCN1C(=O)N(Cc2cccc(OC)c2)C(=O)C12CCN(C1CCSC1)CC2 (centres undefined) was read as Tg IFNy HTS inactive.
`O=C(NCc1csc2ccc(Cl)cc12)c1cccnc1Oc1ccc(Cl)cc1` gave Tg IFNy HTS inactive.
`CCCCN(CC)C(=O)c1ccc(-c2nc(CN3CCN(c4ccccc4)CC3)c(C)o2)cc1` gave Tg IFNy HTS inactive.
`O=C(c1nc(-c2cccc(F)c2)n2c1CCCCC2)N1CCN(c2ccccc2)CC1` gave Tg IFNy HTS inactive.
Screening Nc1nc(Cl)nc2c1ncn2[C@@H]1O[C@H](CO)[C@@H](O)[C@H]1O returned Tg IFNy HTS inactive.
For Cc1ccc(NC(=O)c2nnn(Cc3nc(-c4ccccc4C)oc3C)c2C)cc1Cl the results were Tg IFNy HTS inactive.
For CC1CCN(c2ncnc3c2cnn3CC(=O)Nc2ccccc2Cl)CC1 the results were Tg IFNy HTS inactive.
Screening C=CCn1c(SCc2ccccn2)nc2c([nH]c3ccccc32)c1=O returned Tg IFNy HTS inactive.
Screening Cc1cc(C)cc(C(=O)Nc2ccc(-c3nc(Cn4nc(C)cc4C)c(C)o3)cc2)c1 returned Tg IFNy HTS -97.
For O=C1[C@@H]2CN(c3ccccn3)C[C@@H]2CN1Cc1cccc(F)c1 the results were Tg IFNy HTS inactive.
CN(C)c1ccc(C(=C2C=CC(=[N+](C)C)C=C2)c2ccc(N(C)C)cc2)cc1 was read as Tg IFNy HTS -81.
Screening COc1ccc2c3c(n(C)c2c1)[C@@H](CO)N(C(=O)CC1CC1)CC31CN(C(=O)NC(C)C)C1 returned Tg IFNy HTS inactive.
`Cc1nn(CCNC(=O)C(c2ccc(F)cc2)N(C)C)c(C)c1C` (centres undefined) gave Tg IFNy HTS inactive.
For O=S(=O)(c1ccc(F)cc1)N1CCc2nc(-c3ccccc3)sc2C1 the results were Tg IFNy HTS inactive.
`O=C(/C=C/c1ccccc1)c1ccc(O)cc1O` gave Tg IFNy HTS inactive.
Cc1ccc(NC(=O)Cn2ncc3c(N4CCN(c5ccccc5)CC4)ncnc32)c(Cl)c1 was read as Tg IFNy HTS inactive.
COC(=O)[C@@]1(C)CCC[C@]2(C)c3ccc(O)c(C(C)C)c3CCC12 (some centres undefined) was read as Tg IFNy HTS -76.4.
CC(CCNS(=O)(=O)c1ccc2[nH]c(=O)ccc2c1)N1CCCCCC1 (centres undefined) was read as Tg IFNy HTS inactive.
